# Measurements published in ChEMBL document CHEMBL3433997, “St. Jude Leishmania screening dataset” (2016).
# Biological target: Glucose transporter (Leishmania mexicana) (UniProt O61059)
# Test: ST_JUDE_LEISH: Cytotoxicity at 2uM final concentration against transgenic Leishmania Mexicana promastigotes LmGT2 that are glucose transport deficient and complemented with the L. Mexicana glucose transporter 2. Activity is measured by DNA content using SYBR green in vitro
# Type: functional
row,SMILES,inhibition
1,COc1cccc(CC(=O)NC2CCN(c3ccnc4cc(Cl)ccc34)C2)c1 (stereo not given),1.48%
2,CN(Cc1cccc(O)c1)C1CCCN(c2cc(NC(=O)c3ccc(F)cc3)ccn2)C1 (stereo not given),5.91%
3,COc1ccc(NC(=O)CCNc2cc(C)nc(NCc3ccccc3C)n2)cc1,3.93%
4,COc1cccc(CN2CCCN(Cc3cccc(NC(=O)c4ccc(Cl)c(Cl)c4)c3)CC2)c1,2.19%
5,O=C(CNC1CCCCC1)Nc1cccc(C(=O)Nc2cccc(C(F)(F)F)c2)c1,-1.14%
6,CSc1ccc(CN2CCC(NC(=O)c3ccc(-c4cccc(Cl)c4)s3)CC2)cc1,2.36%
7,CCN(CC)CCNc1nccc(N(C)c2ccc(NC(=O)Nc3cc(C(F)(F)F)ccc3F)cc2)n1,0.26%
8,Cc1cc(NCCCOc2ccc(Cl)cc2)nc(NCc2ccccc2)n1,7.19%
9,CC(C)C(NC(=O)Cc1cccc2ccccc12)C(=O)Nc1cccc(C#N)c1 (stereo not given),2.76%
10,O=C(Nc1ccc(Cl)c(C(F)(F)F)c1)c1ccc(Cl)c([N+](=O)[O-])c1,0.08%
11,N=C(N)c1ccc(NCc2cccc(C(=O)O)c2)cc1,3.66%
12,Cc1c(-c2cccc(C(C)(C)NC3CCN(Cc4ccccc4)CC3)c2)cnc(N)c1C,2.38%
13,CC[C@H](C)CNC(=O)c1cccc(-c2cccc(CNCC3CNCCCO3)c2)n1 (stereo not given in full),-0.09%
14,COc1cc2nc(N3CCC(CNC(=O)c4ccc(C(C)=O)cc4)CC3)nc(N)c2cc1OC,3.9%
15,O=C(/C=C/c1ccc(I)cc1)NCCCCCN1CCC(c2c[nH]c3ccccc23)CC1,2.95%
16,O=C(Cn1c(CCc2cccc(F)c2F)cc(=O)c2cccnc21)N(CCn1ccnc1)Cc1ccc(-c2ccc(C(F)(F)F)cc2)cc1,-1.45%
17,O=C(Nc1cccnc1)c1ccc(-c2cc3ccncc3cc2OC2CCNCC2)s1,2.16%
18,Oc1ccc(Nc2ccnc3cc(Cl)ccc23)cc1,4.27%
19,Cc1sc2ccc(Cl)cc2c1S(=O)(=O)Nc1ccc2nccc(N3CC(C)NC(C)C3)c2c1 (stereo not given),6.32%
20,CN1CCN(c2ccnc3cc4c(cc23)N(C(=O)Nc2ccc3c(c2)CCCC3=O)CC4)CC1,0.75%

row,SMILES,inhibition
1,O=C(NCc1ccc(Cl)c(Cl)c1)c1ccc(-c2nc3ccc(Cl)cc3[nH]2)cc1,3.4%
2,CC1(C)N=C(N)N=C(N)N1OCc1cccc(C#N)c1,1.5%
3,COc1cc(-c2[nH]c(-c3ccc(OCCN(C)C)cc3)cc2-c2ccncc2)ccc1Cl,1.76%
4,NOCCCOc1ccccc1,0.73%
5,CCCCCN1CCC(NS(=O)(=O)c2cccc(C(=O)Nc3ccc(C(F)(F)F)cc3)c2)C1 (stereo not given),1.9%
6,CNC(=O)C1Cc2c([nH]c3cc(Cl)ccc23)C2(CCN(CCc3ccccc3)CC2)N1 (stereo not given),1.5%
7,CCC(C)c1ccc(NC(=O)c2ccc(S(=O)(=O)Nc3ccc(OC)c(N4CCN(CC5CC5)CC4)c3)cc2)cc1 (stereo not given),-1.88%
8,COc1cc(C)c(NC(=O)c2cccc3c(=O)c(C)c(-c4ccccc4)oc23)cc1OC,-1.52%
9,Cc1nc(-c2nc(N3CCC(O)CC3)ncc2-c2ccsc2)sc1C,0.38%
10,CC(C)(CNCc1cccc(Oc2cccc(C(F)(F)F)c2)c1)c1nc(-c2ccnc(N)n2)c(-c2ccc(Cl)c(O)c2)[nH]1,7.44%
11,COc1cccc(-c2nn(C)c3sc(C(=O)NCCN4CCN(c5ccccc5F)CC4)cc23)c1,0.29%
12,Cc1nc(-c2cccc(C(=O)NC3CCC(CCN4CCc5ccc(-c6cccnc6)cc5CC4)CC3)c2)no1 (stereo not given),4.24%
13,CC(C)N1CCC(NC(=O)N2CCCN(c3ncnc4cc(-c5ccccc5)sc34)CC2)CC1,0.31%
14,FC(F)(F)c1ccc2[nH]c(-c3ccc(-c4cccc(CN5CCCCC5)c4)cc3)nc2c1,0.4%
15,CC(C)COc1ccc(Cl)cc1Cc1ccc(-c2nc3cc(N4CCN(C)CC4)ccc3[nH]2)o1,2.01%
16,O=C(/C=C/c1ccc(Cl)c(Cl)c1)N1CCC(CCN2CCc3[nH]c4ccccc4c3C2)CC1,4.33%
17,CNc1ccc(CNCc2ccc(-c3ccc(-c4nc5cc(F)ccc5[nH]4)cc3)cc2)cc1,-0.33%
18,Nc1ccc(-c2nc3c(ccc4ccccc43)[nH]2)cc1,0.2%
19,CCCCNC[C@@H](O)[C@H](Cc1ccccc1)NC(=O)c1cc2c3c(c1)c(CC)cn3CCS(=O)(=O)N2C,2.04%
20,O=C(Nc1ccc(OC2CCN(Cc3ccco3)CC2)c(Cl)c1)c1ccc2ncccc2c1,2.34%
